In PubChem BioAssay (EPA / NIEHS):
Values joined by “and” are separate entries in the source; they are usually repeats but may differ in a detail not shown here. Identical values can stand only once. Some compounds were tested as several samples or in several runs, with calls that do not always agree. Active and inactive are the calls of the source. How the source made its calls: active means hit-call score of the fitted dose curve at least 0.9, where 1 is the maximum; inactive means score below 0.9.

read-out: Fatty acid synthase (Homo sapiens) (UniProt P49327); assay: LTEA_HepaRG_FASN: Life Technologies and Expression Analysis (LTEA) Assay for Fatty Acid Synthase (FASN) using HepaRG (AID 2283448); settings: mRNA level, 48 h; actives raise or lower the signal
Method: LTEA_HepaRG is a cell based, multiplexed-readout assay that uses HepaRG, a human liver cell line, with measurements taken at 48 hours after chemical dosing on a 96-well plate.LTEA_HepaRG_FASN is one of 102 assay component(s) measured in the LTEA HepaRG cell culture assay. It is a marker of Steatosis.Data from the assay component LTEA_HepaRG_FASN was analyzed into 1 endpoint. This assay endpoint, LTEA_HepaRG_FASN, was analyzed with bidirectional fitting relative to DMSO as the negative control and baseline of activity. Using a type of inducible reporter, measures of mRNA induction for gain or loss-of-signal activity can be used to understand regulation of transcription factor activity. To generalize the intended target to other relatable targets, this assay endpoint is annotated to the lyase intended target family, where the subfamily is fatty acid synthase.
A total of 1060 chemcials from the ToxCast library were tested in eight-point concentration-response experiments. Cell culture and cytotoxicity assays were conducted at Thermo Fisher Scientific's Custom Services facility (Madison, WI). A single lot of human HepaRG cells (Thermo Fisher Scientific, Frederick, MD) was used for the cell culture experiments. 96-well format collagen type I coated plates of human HepaRG cells were prepared using established methods. Briefly, cryopreserved HepaRG cells were thawed, plated at a density of approximately 100,000 cells/well in HepaRG Thaw, Plate, and General Purpose media (HPRG770, Thermo Fisher Scientific), and incubated for 48 hours. 0.5% DMSO was selected as vehicle control to balance the requisite need of DMSO in HepaRG cultures to maintain differentiation (for example, baseline metabolism, proportions of hepatocytes vs. cholangiocytes), while enabling further hepatic receptor pathway activation (for example, PXR and CAR) in response to chemical exposure. 48 hours after plating, the culture medium was replaced with HepaRG Serum-Free Incudtion Media. Cells were exposed to each test chemical in duplicate and maintained in CO2 incubators for another 48 hours. Chemical plates were thawed to room temperature and 200x concentrations of treatment groups were prepared. 8-point conentration-reponse curves were made with the highest exposure at 100 uM, followed by half-log dilutions, all in 0.5% DMSO. Each test plate contained variouse controls, induction positive controls (1mM phenobarbital), cytotoxicity positive controls ([…] aflatoxin B1), vehicle controls (0.5% DMSO), and total lysis controls (0.5% DMSO). Cell morphology images were taken using an Essen IncuCyte FLR automated microscope, with six 96-well plates imaged in about 24 minutes. Images were captured and exported and JPEG files. Spent culture media was transfered to black-well plates for the LDH assay, and remaining media was sorted at -80 C for later use. Cells were treated with RLT buffer and frozen until shipped for gene expression analysis. Total RNA was isolated from the cell suspension in 75 uL of Buffer RLT (Qiagen, Germantown, MD 20874) by Quintiles/Expression Analysis (Durham, NC) using a custom isolation procedure. Total RNA from each plate well was transferred to a preamplification plate. Fluidigm's 96.96 Dynamic ArrayTM (Fluidigm, Amsterdam, the Netherlands) technology was used for gene expression analyses by quantitative reverse transcription polymerase chain reaction (qRT-PCR, performed by Quintiles/Expression Analysis, Durham, NC)89. Standard TaqManTM Assays (Applied Biosystems/ThermoFisher Scientific, Foster City, CA) were used to assess the expression of 93 genes selected based on their selectivity and sensitivity to important hepatic receptors known to be modulated by environmental chemicals; importance in human hepatocyte functionality; and hepatotoxicity. […]

Sequence of Fatty acid synthase (Homo sapiens) (P49327 whole entry, looked up): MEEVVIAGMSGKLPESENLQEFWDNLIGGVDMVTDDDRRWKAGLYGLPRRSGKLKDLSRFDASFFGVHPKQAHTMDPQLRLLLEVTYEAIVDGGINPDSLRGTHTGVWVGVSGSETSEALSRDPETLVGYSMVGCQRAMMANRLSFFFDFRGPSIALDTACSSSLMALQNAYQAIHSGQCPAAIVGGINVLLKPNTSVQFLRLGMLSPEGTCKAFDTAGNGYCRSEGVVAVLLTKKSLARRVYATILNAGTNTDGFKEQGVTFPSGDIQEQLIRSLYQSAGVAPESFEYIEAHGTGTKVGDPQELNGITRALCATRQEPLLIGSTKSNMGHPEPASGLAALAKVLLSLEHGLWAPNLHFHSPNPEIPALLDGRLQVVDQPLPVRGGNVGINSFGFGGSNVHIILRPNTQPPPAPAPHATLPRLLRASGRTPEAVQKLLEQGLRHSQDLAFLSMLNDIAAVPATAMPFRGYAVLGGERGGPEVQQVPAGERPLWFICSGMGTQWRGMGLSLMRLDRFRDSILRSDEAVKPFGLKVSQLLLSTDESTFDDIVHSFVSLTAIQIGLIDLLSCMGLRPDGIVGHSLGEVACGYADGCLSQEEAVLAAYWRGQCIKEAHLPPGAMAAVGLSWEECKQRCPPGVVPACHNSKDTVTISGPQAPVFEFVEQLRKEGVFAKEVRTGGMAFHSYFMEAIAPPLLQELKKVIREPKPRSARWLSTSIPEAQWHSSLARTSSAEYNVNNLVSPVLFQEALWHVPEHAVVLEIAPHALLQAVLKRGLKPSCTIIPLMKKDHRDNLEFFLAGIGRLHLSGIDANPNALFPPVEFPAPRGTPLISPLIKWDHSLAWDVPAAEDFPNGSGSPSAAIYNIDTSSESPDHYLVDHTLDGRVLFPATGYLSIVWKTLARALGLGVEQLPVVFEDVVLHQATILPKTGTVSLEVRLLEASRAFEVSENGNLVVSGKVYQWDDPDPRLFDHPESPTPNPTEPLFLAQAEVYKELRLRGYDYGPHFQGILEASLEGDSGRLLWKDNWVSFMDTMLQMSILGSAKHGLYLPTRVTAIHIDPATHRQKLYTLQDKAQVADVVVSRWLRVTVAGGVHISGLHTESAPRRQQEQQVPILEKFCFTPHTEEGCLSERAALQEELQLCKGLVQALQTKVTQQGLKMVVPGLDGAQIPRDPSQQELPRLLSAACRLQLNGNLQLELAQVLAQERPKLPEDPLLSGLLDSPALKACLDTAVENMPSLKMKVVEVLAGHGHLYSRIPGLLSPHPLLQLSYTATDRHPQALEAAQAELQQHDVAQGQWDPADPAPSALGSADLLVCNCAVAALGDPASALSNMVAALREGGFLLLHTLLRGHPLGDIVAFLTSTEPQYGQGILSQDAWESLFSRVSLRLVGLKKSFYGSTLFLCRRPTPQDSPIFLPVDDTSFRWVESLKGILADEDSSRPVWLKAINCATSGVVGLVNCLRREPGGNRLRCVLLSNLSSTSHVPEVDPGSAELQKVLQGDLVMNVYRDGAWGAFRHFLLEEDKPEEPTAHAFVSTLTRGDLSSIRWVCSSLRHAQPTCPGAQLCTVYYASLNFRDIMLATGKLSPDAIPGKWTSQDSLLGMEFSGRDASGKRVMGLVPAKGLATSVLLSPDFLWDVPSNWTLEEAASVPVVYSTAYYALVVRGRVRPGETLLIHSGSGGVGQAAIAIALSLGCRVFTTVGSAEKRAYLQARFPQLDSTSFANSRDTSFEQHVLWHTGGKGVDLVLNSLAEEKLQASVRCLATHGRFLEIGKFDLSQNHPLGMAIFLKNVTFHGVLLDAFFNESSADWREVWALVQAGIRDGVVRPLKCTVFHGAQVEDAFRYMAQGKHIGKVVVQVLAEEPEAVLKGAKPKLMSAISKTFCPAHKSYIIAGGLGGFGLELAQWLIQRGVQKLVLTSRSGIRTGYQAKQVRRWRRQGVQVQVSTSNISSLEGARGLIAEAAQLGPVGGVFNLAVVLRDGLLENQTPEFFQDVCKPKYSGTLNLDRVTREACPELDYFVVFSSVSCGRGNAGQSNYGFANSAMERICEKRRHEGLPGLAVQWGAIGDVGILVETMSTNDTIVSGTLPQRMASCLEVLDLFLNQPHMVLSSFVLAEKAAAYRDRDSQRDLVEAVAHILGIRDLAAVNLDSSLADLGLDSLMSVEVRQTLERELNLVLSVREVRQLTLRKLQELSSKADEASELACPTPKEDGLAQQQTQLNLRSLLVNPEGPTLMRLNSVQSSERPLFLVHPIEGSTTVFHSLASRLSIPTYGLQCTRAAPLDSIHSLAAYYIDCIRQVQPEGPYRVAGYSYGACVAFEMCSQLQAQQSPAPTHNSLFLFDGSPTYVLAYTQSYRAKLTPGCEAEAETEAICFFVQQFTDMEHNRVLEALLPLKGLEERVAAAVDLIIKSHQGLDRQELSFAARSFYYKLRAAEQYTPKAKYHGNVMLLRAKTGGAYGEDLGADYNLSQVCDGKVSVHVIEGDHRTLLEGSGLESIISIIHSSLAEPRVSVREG

Q: For `CNC(=O)Oc1ccccc1OC(C)C`, which outcome is on record?
A: inactive

Q: Which outcome does the source give for `O=C(O)COc1ccc(Cl)cc1Cl` here?
A: inactive

Q: How did the outcome turn out when `CNC(=O)/C=C(\C)OP(=O)(OC)OC` was run?
A: inactive

Q: With `CCCN(CCOc1c(Cl)cc(Cl)cc1Cl)C(=O)n1ccnc1` as the compound, how does the AC50 read?
A: 77.4 µM (active)

Q: `O=C(O)CCCOc1ccc(Cl)cc1Cl` was tested. Which outcome did it give?
A: inactive

Q: With `COP(=S)(OC)Oc1ccc([N+](=O)[O-])cc1` as the compound, how does the outcome read?
A: inactive

Q: Which outcome does the source give for `CNC(=O)CSP(=S)(OC)OC` here?
A: inactive

Q: How did the AC50 turn out when `CC[C@H](C)[C@H]1O[C@]2(C=C[C@@H]1C)C[C@@H]1C[C@@H](C/C=C(\C)[C@@H](O[C@H]3C[C@H](OC)[C@@H](O[C@H]4C[C@H](OC)[C@@H](O)[C@H](C)O4)[C@H](C)O3)[C@@H](C)/C=C/C=C3\CO[C@@H]4[C@H](O)C(C)=C[C@@H](C(=O)O1)[C@]34O)O2` (tested in a mixture with another compound) was run?
A: 11.4 µM (active)

Q: Which outcome does the source give for `COP(=O)(OC)OC=C(Cl)Cl` here?
A: inactive

Q: How did the outcome turn out when `O=[N+]([O-])c1c(Cl)c(Cl)c(Cl)c(Cl)c1Cl` was run?
A: inactive

Q: Which AC50 does the source give for `CC(C)(C)C(O)C(Oc1ccc(Cl)cc1)n1cncn1` (stereo not given) here?
A: 32.7 µM (active) and 50 µM (active) and 27.9 µM (active)

Q: Which outcome does the source give for `CCC(C)(NC(=O)c1cc(Cl)c(C)c(Cl)c1)C(=O)CCl` (stereo not given) here?
A: inactive

Q: With `Oc1cc(Cl)ccc1Oc1ccc(Cl)cc1Cl` as the compound, how does the outcome read?
A: inactive

Q: And the AC50?
A: 69.9 µM (active)

Q: `O=S1OCC2C(CO1)C1(Cl)C(Cl)=C(Cl)C2(Cl)C1(Cl)Cl` (stereo not given) was tested. Which outcome did it give?
A: inactive

Q: `Clc1ccccc1-c1nnc(-c2ccccc2Cl)nn1` was tested. Which AC50 did it give?
A: 24.7 µM (active)

Q: Which outcome does the source give for `O=C(O)C(F)(F)C(F)(F)C(F)(F)C(F)(F)C(F)(F)C(F)(F)C(F)(F)F` here?
A: inactive

Q: `O=S(=O)(O)C(F)(F)C(F)(F)C(F)(F)C(F)(F)C(F)(F)C(F)(F)C(F)(F)C(F)(F)F` was tested. Which AC50 did it give?
A: 81.5 µM (active) and 71.8 µM (active) and 73.8 µM (active)

Q: Which outcome does the source give for `CN1CSC(=S)N(C)C1` here?
A: inactive

Q: For `Oc1ccc(Cl)cc1Cc1ccccc1`, which AC50 is on record?
A: 87.9 µM (active) and 74.3 µM (active) and 81.6 µM (active)

Q: Which outcome does the source give for `C#CCN1C(=O)COc2cc(F)c(N3C(=O)C4=C(CCCC4)C3=O)cc21` here?
A: inactive

Q: For `O=C(NC(=O)c1c(F)cccc1F)Nc1ccc(OC(F)(F)C(F)OC(F)(F)F)c(Cl)c1` (stereo not given), which AC50 is on record?
A: 8.63 µM (active)

Q: With `O=C1c2ccccc2C(=O)N1SC(Cl)(Cl)Cl` as the compound, how does the outcome read?
A: inactive

Q: With `N#CN` as the compound, how does the outcome read?
A: inactive

Q: With `CC1(c2ccc(Oc3ccccc3)cc2)OC(=O)N(Nc2ccccc2)C1=O` (stereo not given) as the compound, how does the AC50 read?
A: 42.4 µM (active)

Q: For `CCOC1Oc2ccc(OS(C)(=O)=O)cc2C1(C)C` (stereo not given), which outcome is on record?
A: inactive

Q: Which outcome does the source give for `CC(C)OC(=O)Nc1cccc(Cl)c1` here?
A: inactive

Q: Which outcome does the source give for `ClC1C(Cl)C(Cl)C(Cl)C(Cl)C1Cl` (stereo not given) here?
A: inactive

Q: Which outcome does the source give for `OCCOc1ccccc1` here?
A: inactive

Q: With `C[C@H]1[C@H](c2ccc(Cl)cc2)SC(=O)N1C(=O)NC1CCCCC1` as the compound, how does the outcome read?
A: inactive

Q: Which AC50 does the source give for `CCOCN(C(=O)CCl)c1c(C)cccc1CC` here?
A: 90.8 µM (active)

Q: `CCCN(CCC)c1c([N+](=O)[O-])cc(C(F)(F)F)cc1[N+](=O)[O-]` was tested. Which outcome did it give?
A: inactive

Q: Which outcome does the source give for `CCC(C)Nc1c([N+](=O)[O-])cc(C(C)(C)C)cc1[N+](=O)[O-]` (stereo not given) here?
A: inactive

Q: Which outcome does the source give for `CC1(C)C(C=C(Cl)Cl)C1C(=O)OC(C#N)c1ccc(F)c(Oc2ccccc2)c1` (stereo not given) here?
A: inactive

Q: `CNC(=O)Oc1cccc(N=CN(C)C)c1` was tested. Which outcome did it give?
A: inactive

Q: `CCc1ccc(C(=O)NN(C(=O)c2cc(C)cc(C)c2)C(C)(C)C)cc1` was tested. Which outcome did it give?
A: inactive

Q: For `O=C(Nc1ccccc1)Nc1cnns1`, which AC50 is on record?
A: 72.7 µM (active)

Q: How did the AC50 turn out when `CC(C)(C)C(O)/C(=C\c1ccc(Cl)cc1Cl)n1cncn1` (stereo not given) was run?
A: 80.6 µM (active)

Q: `CC(C)N(C(=O)COc1nnc(C(F)(F)F)s1)c1ccc(F)cc1` was tested. Which outcome did it give?
A: inactive

Q: `O=[N+]([O-])/N=C1\NCCN1Cc1ccc(Cl)nc1` was tested. Which AC50 did it give?
A: 20.6 µM (active)
